In ChEMBL document CHEMBL4513216, “Probing the Open Global Health Chemical Diversity Library for Multistage-Active Starting Points for Next-Generation Antimalarials” (ACS Infect Dis, 2020):
The whole screen tested about 69,000 compounds, of which about 8,600 (12%) showed an effect of 50% or more. For the sample, strong results were picked, then their nearest neighbours and some compounds at random.

Each compound was assayed on Plasmodium berghei (assay: Screen against P. berghei liver stage (PbLuc), transformed with Luciferase, at 10uM). Conditions: tested at 10 uM.
Type: functional, HepG2
`Cc1cnn(CC2CN(Cc3nc(C)c4ccccc4n3)CCO2)c1` (configuration not stated) showed an INHIBITION of 35.3%.
Compound `CN(C)C(=O)N1CCN(c2cc(N3CCCC3CO)ncn2)CC1` (configuration not stated) has an INHIBITION of -3.68%.
Compound `Cc1nn(C)c2nc(N3CCCCC3c3cccnc3)sc12` (configuration not stated) has an INHIBITION of 33.1%.
Work on `Cc1noc(C)c1-c1cncc(C2CCCN2Cc2ncccc2F)n1` (configuration not stated) yielded an INHIBITION of 1.5%.
`CCOCCN1CCN(Cc2nnc(C3CC3)o2)CC1C` (configuration not stated) gave an INHIBITION of 74.2%.
`CCn1nc(C)c2nc(C(C)C)nc(NCCc3ccc(O)cc3)c21` was tested, and the INHIBITION was 68.1%.
`CC(C)c1nc(C2CCCN(C(=O)c3ccc(N(C)C)nn3)C2)no1` (configuration not stated) was tested, and the INHIBITION was 30.3%.
`CN(Cc1cccnc1)CC1(O)CCCN(CC(C)(C)C)C1=O` (configuration not stated) showed an INHIBITION of 44.7%.
For `CC(C)n1cnnc1CNC(=O)c1cnc2ccccc2n1`, the INHIBITION was -4.73%.
For `CCC(CCNCc1cnc(C2CCC2)s1)N1CCCC1=O` (configuration not stated), the INHIBITION was 53.4%.
`O=C(O)c1ccccc1-c1ccc(CN2CC(O)C2)cc1` gave an INHIBITION of -13.7%.
`Cc1nccn1CCC1CCN(C(C)C)CC1` showed an INHIBITION of 38.8%.
`O=C(c1ccc(Br)o1)N1CCN(Cc2ccc(F)cc2)CC1` showed an INHIBITION of 62.5%.
`CCN1CCCC12CCN(C(=O)c1ccsc1)CC2` gave an INHIBITION of 36.9%.
`Cc1ncsc1CN1C[C@@H]2COC[C@]2(CNC(=O)c2ccccc2)C1` gave an INHIBITION of -49.6%.
In the case of `O[C@@]1(CNCC2(Cn3ccnc3)CC2)CCCN2CCCC[C@@H]21`, the INHIBITION is reported as -6.39%.
Work on `CCCC(=O)Nc1ccc(CC(=O)N(C)CCc2cn[nH]c2)cc1` yielded an INHIBITION of 17.3%.
`CN[C@@H](C)C(=O)N(Cc1cccc(C)c1)Cc1ccccc1OC` showed an INHIBITION of 34.1%.
`O=C1NCCN1C1CCN(Cc2nc(-c3ccccc3)no2)CC1` gave an INHIBITION of 92.3%.
For `Cc1nc(C)n(CC2CN(c3ncccc3C#N)CCO2)n1` (configuration not stated), the INHIBITION was -14.7%.
`Cn1nccc1-c1nc2c(cc1C(=O)O)CCN(C(=O)C1CC1)CC2` was tested, and the INHIBITION was 72.3%.
With `COc1c(C)cnc(CSc2nnc(N)s2)c1C` the INHIBITION was 28.6%.
`CNS(=O)(=O)c1ccc(CNC(=O)NCC2CCOC2)cc1` (configuration not stated) gave an INHIBITION of 21.9%.
For `CC(C)S(=O)(=O)NC(=O)CC(c1ccccc1)C(F)(F)F` (configuration not stated), the INHIBITION was 31.3%.
`CCN1CCCC(O)(c2nc(C)c(CCOc3ccc(F)cc3)s2)CC1` (configuration not stated) showed an INHIBITION of 59.3%.
In the case of `O=C(c1ccc(-c2cccc3c2CCNC3)o1)N1CCCC1`, the INHIBITION is reported as 9.56%.
Work on `N#Cc1ccc(C(=O)N2CC[C@H]3[C@@H]2CCC(=O)N3c2ccccc2)cc1` yielded an INHIBITION of 43.8%.
With `CCCNC(=O)c1nc2c(o1)CN(C(C)=O)C2` the INHIBITION was -0.388%.
With `O=c1[nH]nc2c(S(=O)(=O)N3CCCC3)cccn12` the INHIBITION was 6.12%.
Work on `O=C(O)CC1COCCN1Cc1ccccc1-c1ccccc1` (configuration not stated) yielded an INHIBITION of -4.56%.
`Cc1nnc(NCC2(c3ccccc3)CCC2)c(C#N)c1C` gave an INHIBITION of 92.1%.
Compound `Cc1cc(C(=O)N2CCC(Nc3cccnc3)CC2)c(C)s1` has an INHIBITION of -19.5%.
For `CC(C)CN1CCC2(C1)CN(c1ncccn1)C2`, the INHIBITION was 5.12%.
Work on `CN1CCCC(CCC(=O)N2CCc3c(nc(CC4CC4)[nH]c3=O)C2)C1` (configuration not stated) yielded an INHIBITION of 49.3%.
With `CC(CCc1ccccc1F)C(=O)NS(=O)(=O)CC1CC1` (configuration not stated) the INHIBITION was 10.6%.
Work on `CCc1c(C)nc2cc(C3CCN(Cc4cccc(F)c4)C3)nn2c1O` (configuration not stated) yielded an INHIBITION of 77.3%.
For `CCc1ccsc1C(=O)NC(C#N)CC` (configuration not stated), the INHIBITION was 30.9%.
`COc1ccccc1C(=O)Nc1cc(CC(C)C)nn1C` showed an INHIBITION of 12.7%.
With `Cn1cc(NC(=O)NC2CCCN(c3ccccc3Cl)C2=O)cn1` (configuration not stated) the INHIBITION was 24.8%.
With `Cc1cc(C)n(CC2CN(Cc3noc(C4CC4)n3)CCO2)n1` (configuration not stated) the INHIBITION was -37.7%.
For `COCC1CN(C(=O)c2ccnnc2)Cc2c1cnn2C` (configuration not stated), the INHIBITION was 48.3%.
Compound `CNC(=O)CN1CCOC(c2cccc(N)n2)C1` (configuration not stated) has an INHIBITION of -5.8%.
Work on `Cc1oc(-c2ccsc2)nc1CNC(C)Cn1cccn1` (configuration not stated) yielded an INHIBITION of 39.7%.
For `CC(=O)Nc1ccc(SCC(O)COCc2ccco2)cc1` (configuration not stated), the INHIBITION was 26.9%.
In the case of `CN(C)Cc1ccccc1Cn1cncc1-c1cnn(C)c1`, the INHIBITION is reported as 12.8%.
`CN(C)C(=O)[C@H]1C[C@H]2[C@H](CCN2Cc2ccc3c(c2)OCO3)O1` gave an INHIBITION of 18.5%.
`O=C(Cc1csc(-c2ccco2)n1)N1CCN(c2nccs2)CC1` showed an INHIBITION of -21.7%.
With `CCc1noc(CN(CC)C(=O)CC2C(=O)NCCN2CC=C(C)C)n1` (configuration not stated) the INHIBITION was 16.9%.
For `O=C(C1CCCO1)N1CCc2ncnc(NC3CCC3)c2CC1` (configuration not stated), the INHIBITION was -29.5%.
`Cc1n[nH]c(C)c1CN1CCC(c2cc(C(C)C)n[nH]2)CC1` was tested, and the INHIBITION was 13.9%.
Work on `c1cnn(CCN2CCOC(Cn3cccn3)C2)c1` (configuration not stated) yielded an INHIBITION of -59.4%.
With `C[C@H](NS(C)(=O)=O)C(=O)NCc1cc(-c2ccco2)n[nH]1` the INHIBITION was 2.6%.
